This is one part of a sample in which hits are shown more often than they occur.
Pf Dd2 growth = qHTS Primary assay for Inhibitors of Plasmodium falciparum Dd2 growth in vitro; Potency, µM (doses to about 28.9 µM), inactives show at the top dose activity, negative = inhibition, actives largely listed as inhibitors; AID 1347417, 2020; 4.3% of 120,000 active; P. falciparum Dd2 growth, SYBR Green, 72 h; active = well fitted inhibition curve with a large enough effect;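 also: plate controls were DMSO vehicle for no effect and reference drug for full effect; nearly all actives have a fitted effect of over 65% in size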
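Readout: SYBR Green fluorescence, 485 nm excitation, 535 nm emission, after ~16 h lysis at 37C. Before that, Dd2-infected red cells (2.5% hematocrit) grew 72 h with compound, 29 uM top final concentration.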
Numbers without * were called inactive; i = inactive; [ ] = remark or other dose. Potency is read from the fitted curve at half-maximal effect.

SMILES	Pf Dd2 growth
O=C1NC2(Cc3ccccc31)CN(C(=O)c1ccc(Cl)cc1)C2	4%
COc1ccc(-c2nc(C)nc3c2CCN(C(=O)c2ccc4c(c2)OCO4)CC3)cc1	i
CCOc1ccc(-c2ccc(NS(=O)(=O)c3cc(C)ccc3OC)cc2)nn1	10µM*
CCc1cccc(-n2c(=O)c3cccnc3n2CC(=O)NCc2ccccc2Cl)c1	2.2µM*
COc1ccc(-c2noc(-c3cccn3CC(=O)N3CCOc4ccc(C)cc43)n2)cc1F	4µM*
Cc1nc2ccc(C(=O)NCc3cccnc3Oc3ccccc3C)cc2[nH]1	-13%
COCCOC1CCOC2(CCN(C(=O)c3ccccc3OC)CC2)C1 (stereo not given)	-26%
COc1ccc(CNC(=O)N2CCC3(CC2)CC(Cc2nc(C4CC4)no2)CCO3)cc1 (stereo not given)	-10%
CNC(=O)[C@@H](c1ccccc1F)N1CCC[C@H]1C(=O)NCc1cccnc1	11%
CC1(C)[C@H](Cc2cc(COc3ccccc3)on2)C[C@@H]1NC(=O)NCc1ccccc1	-1%[44.1 µM]
Cc1ccc(C(=O)N2CCC(Oc3ccc(C(=O)N(C)C)cn3)CC2)cc1F	29%
O=C1Nc2ccc(Br)cc2C(=O)N2CCN(C(=O)c3cccc(F)c3)C[C@H]12	-18%[44.1 µM]
COc1ccc(N2Cc3c(ncnc3N3CCC(O)CC3)N(C)CC2=O)cc1	-25%
Cc1ccc(F)c(OC2(C(=O)O)CCN(c3cnc4ccccc4n3)CC2)c1	-9%
CC(C)(C)c1cc(C[C@H]2CNCC[C@H]2CC(=O)N2CCC(Cc3ccccc3)CC2)no1	7.9µM*
COC(=O)c1ccc(Cl)cc1NC(=O)N(Cc1ccc(C)o1)C1CCN(C(C)=O)CC1	-21%
O=S(=O)(N[C@H]1CO[C@H]2[C@@H]1OC[C@@H]2Nc1nccc(-c2ccc3c(c2)OCO3)n1)c1ccc2ccccc2c1	-8%
CCCNC(=O)CC1CCCN(c2cnn(C)c(=O)c2)C1 (stereo not given)	26%
CS(=O)(=O)c1ccc2c(c1)nc1n2[C@@H](CNCc2ccncc2F)COC1	36%[44.1 µM]
CCOCCOC1CCN(C(=O)Nc2ccccc2F)CC1	i
COc1cccc(-c2cc(C3CCN(C(=O)Nc4ccccc4OC)CC3)[nH]n2)c1	-19%
CCOc1ccccc1CNc1ccc2cc(S(=O)(=O)N3CCC(C)CC3)ccc2n1	-21%
CN(Cc1nccn1Cc1ccccc1)C(=O)CCc1ccc2c(c1)OCO2	-10%
CCc1ccc(-c2cn3c(n2)sc2cc(C(=O)NCCCc4ccccc4)ccc23)cc1	i
CC(=O)N1CCC(N2CC[C@@H](CO)N(C)c3ncccc3C2)CC1	0%[44.1 µM]
SMILES	Pf Dd2 growth
CC(C)N1CCC(OCCCNC(=O)C2CCN(c3cnn(C)c(=O)c3)C2)CC1 (stereo not given)	14%
CN(C)c1cccc(C(=O)NC2CCN(c3cnn(C)c(=O)c3)CC2)c1	i
COc1ccc(N2CC(C(=O)N3CCC(C(=O)N4CCCC4)C3)NC2=O)cc1 (stereo not given)	32%
COc1ccc(-c2ccc3ncc(Nc4cccc(Cl)c4)n3n2)cn1	-7%[44.1 µM]
CNC(C)c1ccc(C(F)(F)F)cc1 (stereo not given)	15%[44.1 µM]
CCN1c2cc(C(=O)NCc3ccc(Cl)cc3)ccc2C(=O)N2CCCCC21 (stereo not given)	8.9µM*
CN(Cc1ccc(F)cc1)c1ccc2ncc(Nc3ccnc(N4CCOCC4)c3)n2n1	4µM*
O=C(c1ccccc1F)N1CCN(c2nc3ncccc3o2)CC1	-16%[44.1 µM]
Cc1ccc(S(=O)(=O)N2CCN(C3CCN(CCC(C)C)C3=O)CC2)cc1Cl (stereo not given)	4µM*
CCc1ccc(NC(=O)c2ccc(F)c(S(=O)(=O)N3CCc4ccccc4C3)c2)cc1	16%
O=C1N(C2CCN(S(=O)(=O)c3cnc[nH]3)CC2)C(c2ccccc2)C12CCCC2 (stereo not given)	-24%
Cc1ccc(-c2nc3n(n2)C(c2ccccc2C)C=C(c2ccc(Cl)cc2)N3)cc1 (stereo not given)	5µM*
Cc1ccc(CN2C(=O)NC3(CCN(C(=O)c4ccncc4)CC3)C2=O)cc1	8%
O=C1Cc2c(-c3ccc4c(c3)OCO4)n[nH]c2CN1Cc1ccccc1	-17%[44.1 µM]
CCc1ccc(C(=O)CC2(O)C(=O)N(Cc3ccc(C)cc3)c3ccccc32)cc1 (stereo not given)	-22%
CN1CC[C@H]2CN(C(=O)c3cn(-c4ccccc4)nn3)C[C@@]2(C(=O)O)C1	3%
O=C(NCc1ccccc1Cl)c1csc(N2CCN(c3ccc(F)cc3)CC2)n1	i
COc1ccc(OC)c(-n2nnc(-c3nc(-c4ccc5c(c4)OCO5)no3)c2C)c1	-6%
Fc1ccccc1N1CCN(c2ncc3c(n2)CCN(Cc2cc(Br)cs2)C3)CC1	-19%
Cc1cccc(C(=O)N2CCCCCNC(=O)CC2c2ccccc2)c1 (stereo not given)	-6%
Cc1ccc(Cn2c(SCc3ccc(C(=O)NC4CCCC4)cc3)nc3ccncc32)cc1	11µM*
COCc1ccc2c(c1)c(OC(C)(C)C(=O)NCC1CC1)nn2Cc1ccccc1	4.5µM*
COCC(=O)N[C@@H]1CN(Cc2cc(F)c(F)c(F)c2)C[C@H]1CO	33%
O=C(CSc1c2c(nc3cc(Cl)ccc13)CCCC2)N1CCN(c2ccccc2)CC1	11µM*
c1csc(CN2CCC(Oc3ccccc3-c3nc(-c4cnccn4)no3)C2)c1 (stereo not given)	5.6µM*
SMILES	Pf Dd2 growth
Cc1ccn2c(C(=O)N3CCC4(CC3)Nc3ccccc3NC4=O)nnc2n1	-37%
Cc1ccc(CNC(=O)CCC(=O)N2CCSc3ccccc32)cc1	-8%
CCOC(=O)C1(Cc2ccc(OC)cc2)CCN(C(=O)C(C)Oc2ccccc2)CC1 (stereo not given)	-10%
CN(Cc1ccccc1)Cc1cn([C@H]2CO[C@H]3[C@@H]2OC[C@@H]3NC(=O)Nc2cccc(C(F)(F)F)c2)nn1	-20%
COc1ccc(CN2CCN(c3ncnc4sc5c(c34)CCCC5)CC2)cc1F	-25%
CCOc1ccc(C(=O)Nc2onc3c2CCCC3)cc1	24%
Cn1cnc(S(=O)(=O)N2CCCN(C(=O)c3ccncc3)CCNC(=O)CC2c2ccccc2)c1 (stereo not given)	-1%
COc1cccc(NC(=O)Cn2c(C)cc3nc4n(c(=O)c32)CCC4)c1	i
COc1ccc(-c2onc(C)c2C(=O)NCc2cccc(Cl)c2)cc1	-24%
O=C(Cn1cccc1-c1nc(-c2ccccc2)no1)N1CCN(c2ccccc2F)CC1	7.9µM*
CCOC(=O)c1c(NC(=O)CS(=O)(=O)c2ccc(Cl)cc2)sc2c1CCCC2	i
CC1(c2noc(-c3ccccn3)n2)CCN(C(=O)CCc2nc3ccc(Cl)cc3[nH]2)CC1	5.6µM*
CC(C)CCN1C(=O)CC[C@H]2CN(C(=O)Cc3c[nH]c(=O)[nH]c3=O)CC[C@H]21	8%
CC(=O)Nc1ccc(S(=O)(=O)N[C@H]2CO[C@H]3[C@@H]2OC[C@H]3OC(=O)Nc2cccc3ccccc23)cc1	i
O=C(O)C[C@@H]1CCN(C(=O)Nc2ccc(OC(F)(F)F)cc2)C[C@@H]1CCN1CCOCC1	1%
